Shown are actives, neighbours in structure and some others; about 3.1% of the full set was active somewhere.
Rtt109 Vps75: C. albicans Rtt109 histone acetyltransferase inhibition; Q5AAJ8; purified Rtt109/Vps75, ThioGlo CoA-SH fluorescence, 4 h; inhibition, % at 34.9 µM; 330,000 tested, 0.16% active; AID 540336;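 active = inhibition of at least 50% in every replicate; inconclusive = best replicate reaches 50% inhibition but some replicates fall short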
Target sequence (Q5AAJ8 whole entry, looked up): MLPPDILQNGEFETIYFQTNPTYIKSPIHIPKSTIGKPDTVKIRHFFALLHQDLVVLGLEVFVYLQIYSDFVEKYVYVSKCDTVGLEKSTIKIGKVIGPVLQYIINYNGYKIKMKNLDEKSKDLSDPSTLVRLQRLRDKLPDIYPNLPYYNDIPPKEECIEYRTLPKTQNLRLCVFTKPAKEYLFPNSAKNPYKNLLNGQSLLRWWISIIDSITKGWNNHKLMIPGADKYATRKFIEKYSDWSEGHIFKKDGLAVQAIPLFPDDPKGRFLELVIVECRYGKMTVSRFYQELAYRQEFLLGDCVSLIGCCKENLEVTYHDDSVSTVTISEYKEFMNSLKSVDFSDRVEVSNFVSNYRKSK
Wnt act: Wnt/beta-catenin pathway activation. activation, % at 9.35 µM. 300,000 tested, 1.2% active. AID 743398. Wnt/beta-catenin reporter cell assay, activator, plate reader; in the data active = activation above about 30%, passing the limit was not always enough; inconclusive = no clear call, values can overlap the other calls
MITF act: activators of MITF-driven TRPM1 promoter activity in SK-MEL-5 cells; activation, % at 12.5 µM; 300,000 tested, 0.75% active; SK-MEL-5 TRPM1-promoter luciferase, 24 h; % of positive control, neutral wells = 0;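 active = mean activation of at least 80% with every replicate also reaching 80%; inconclusive = mean reaches 80% but some replicate falls short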
C2C12 statin: suppression of simvastatin myotoxicity | 330,000 tested, 0.78% active | rescue of ATP level, % at 7.49 µM | C2C12 myotubes + simvastatin, ATP luminescence, 48 h; scaled: DMSO 0, geranylgeraniol control 100;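 active = mean ATP rescue above about 67%, or every replicate alone reaching that limit, limit read from the data, passing the limit was not always enough; inconclusive = no clear call, values can overlap the other calls; inactive = mean under the limit and some replicate under it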;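 also: myotubes were challenged with 10 µM simvastatin during compound exposure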
esBAF inh: SWI/SNF esBAF complex inhibition; mouse ES cells, Bmi1-luciferase knock-in reporter, 24 h; 100% = twice the neutral-well signal; reporter increase, % at 12.5 µM; 350,000 tested, 2% active; AID 602393; in the data active = activation above about 40%; inconclusive = no clear call, values can overlap the other calls;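 also: a rise in the Bmi1 reporter signal indicates esBAF inhibition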
Numbers stand for hits; 0 = inactive; ? = inconclusive; - = no result shown.

SMILES	Rtt109 Vps75	Wnt act	MITF act	C2C12 statin	esBAF inh
O=S(=O)(N[C@H]1CC[C@@H](CCn2cc(C3(O)CCCC3)nn2)O[C@@H]1CO)c1ccc(F)cc1	-	-	-	0	0
COC(=O)Cc1csc(Nc2ccccc2Cl)n1	0	0	94	0	54
CCCC(=O)Nc1ccc(Br)cn1	0	-	0	0	0
Cc1ccc(-n2nnc(-c3cc4ccccc4n3C)n2)cc1	0	0	0	0	58
O=c1oc2ccccc2c(O)c1CN1CCCCC1	0	-	-	0	0
COc1ccc(CNC(=O)CN(C(=O)c2csnn2)c2cccc3c2CCCC3)cc1	0	0	0	73	0
C[C@H]1CN([C@@H](C)CO)C(=O)c2cc(-c3cncnc3)cnc2O[C@@H]1CN(C)C(=O)Cc1cccnc1	-	-	-	0	0
O=C(C[C@H]1CC[C@@H]2[C@H](COC[C@H](O)CN2C(=O)c2ccc(F)cc2)O1)Nc1ccc(-c2ccccc2)cc1	-	-	-	0	0
CCOC(=O)c1c(C)[nH]c(N=Nc2ccccc2C)c1C	0	-	0	0	48
CCNC(=S)N/N=C/c1cc(C)n(-c2ccc(Cl)cc2)c1C	0	0	86	-	-
CCC(C)N1CC(O)=C(c2nc3ccccc3[nH]2)C1=N (stereo not given)	0	0	0	0	?
O=C(Nc1ccccc1)c1cn2ccccc2n1	0	0	0	-	-
COc1ccccc1-c1ccc([C@H]2[C@@H](C#N)N(C(=O)C3CCOCC3)[C@H]2CO)cc1	-	-	-	0	0
Cn1cc(Cl)c(C(=O)Nc2nc3ccccc3s2)n1	0	0	0	0	0
CN1CCN(C(=O)C[C@@H]2C[C@H]3c4cc(NC(=O)Nc5ccccc5F)ccc4O[C@H]3[C@H](CO)O2)CC1	-	-	-	0	0
O=Cc1cnc(N2CCCCC2)s1	0	0	0	-	-
Clc1ccc2ccc3cccnc3c2n1	0	0	0	0	0
NCC[C@H]1CC[C@@H](NS(=O)(=O)Cc2ccccc2)[C@@H](CO)O1	-	-	-	0	0
O=[N+]([O-])c1cccc(C=NNc2ccccc2)c1	0	0	0	0	?
O=C(CCCOc1ccc(Cl)cc1Cl)Nc1ccncc1	0	-	0	0	0
O=C(Nc1nc2ccccc2[nH]1)c1ccccc1O	0	42	?	-	-
CCC(=O)Nc1ccc2c(c1)OC[C@H](C)N(CCc1ccccc1)C[C@H](C)[C@H](OC)CN(C)C2=O	-	-	-	0	0
CO[C@@H]1CN(C)C(=O)c2ccc(NS(=O)(=O)c3ccccc3)cc2OC[C@@H](C)N(C)C[C@@H]1C	-	-	-	0	0
Clc1ccc(OCc2cn3cccnc3n2)c2ncccc12	0	-	0	0	57.4
CCOC(=O)N1CCN(C(=O)CN(Cc2ccccc2)S(=O)(=O)c2ccc(OC)c(Cl)c2)CC1	0	-	0	123	0
SMILES	Rtt109 Vps75	Wnt act	MITF act	C2C12 statin	esBAF inh
Nc1nn2cc(-c3ccc(Br)cc3)nc2c2ccccc12	0	44.1	0	0	?
CC(=O)N(C)C[C@@H]1Oc2ncc(C3=CCCC3)cc2C(=O)N([C@@H](C)CO)C[C@@H]1C	-	-	-	0	0
COc1ccc(OCC(=O)N2CCc3ccccc32)c([N+](=O)[O-])c1	-	0	-	0	54
O=C(C[C@@H]1CC[C@@H]2[C@H](COC[C@@H](O)CN2Cc2cccc(-c3ccncc3)c2)O1)N1CCOCC1	-	-	-	0	0
Cc1ccnc(NC(=O)CCNC(=O)c2ccccc2Cl)c1	0	0	0	0	46.1
O=C(O)Cc1c(O)ccc2ccccc12	0	0	0	121	0
COc1ccc(S(=O)(=O)N2Cc3ccccc3CC2C(=O)N2CCOCC2)cc1OC (stereo not given)	0	0	0	0	0
COc1cc2cc(NC(C)=O)cc(NCc3ccccc3)c2cc1OC	0	0	-	0	0
COc1ccc(OCC(=O)N2CCCC2=O)c([N+](=O)[O-])c1	0	0	0	0	0
CN1C(=O)c2cc(NC(=O)c3ccc(C(F)(F)F)cc3)ccc2OC[C@@H]2O[C@@H](CC(=O)O)CC[C@@H]21	-	-	-	0	0
C[C@H](CO)N1C[C@H](C)[C@@H](CN(C)C(=O)c2cnccn2)Oc2cc(C3=CCCC3)ccc2S1(=O)=O	-	-	-	0	0
Cc1c(C(=O)NC2CCCCC2)oc2ccc(F)cc12	0	0	0	0	43
Cc1ccnc(NC(=O)CNC(=O)COc2ccccc2)c1	0	38.5	89.6	0	73.7
O=C(/C=C/c1c(F)cccc1Cl)Nc1nc2ccccc2[nH]1	0	37	?	-	-
CC(=O)N1CCN(C(=O)c2ccc(Oc3ccccc3)cc2)CC1	0	0	0	0	0
CC(C)C#Cc1ccc2c(c1)O[C@@H](CN(C)C)[C@H](C)CN([C@@H](C)CO)S2(=O)=O	-	-	-	0	0
Cc1cc(C)n2nc(SCc3nnc(SCc4ccccc4Cl)s3)nc2n1	0	0	0	0	0
C/C(=N\Nc1ccc([N+](=O)[O-])cc1)c1ccc(N)cc1	0	0	0	0	0
Cn1cc(Br)c(C(=O)N/N=C/c2cc3c(cc2Cl)OCO3)n1	0	0	89	0	47
COc1cccc(-c2nnc(-c3ccc4ccccc4c3)o2)c1	0	51	0	0	-
O=C(Nc1ccccc1)c1ccc(C(=O)Nc2ccccc2)nc1	0	43.7	0	0	0
C[C@@H]1CN([C@@H](C)CO)C(=O)Cc2cc(NC(=O)Cc3cn(C)c4ccccc34)ccc2O[C@H]1CN(C)Cc1ccc(C(F)(F)F)cc1	-	-	-	104	0
CO[C@H]1CN(C)C(=O)c2cc(NS(=O)(=O)c3ccc(Cl)cc3)ccc2OC[C@H](C)NC[C@H]1C	-	-	-	0	0
CCCc1nn(C)c(C(=O)Nc2ccc(C)c(C)c2)c1Cl	0	0	0	0	70
COc1ccccc1-c1cn(CC[C@@H]2CC[C@@H](NC(=O)NC(C)C)[C@H](CO)O2)nn1	-	-	-	0	0
SMILES	Rtt109 Vps75	Wnt act	MITF act	C2C12 statin	esBAF inh
COc1ccc(CNC(=O)CN(C(=O)c2csnn2)c2ccccc2F)cc1	0	0	0	0	0
COc1ccc(-c2nc3cc(NC(=S)NC(=O)Cc4ccccc4)ccc3o2)cc1	0	-	97	-	-
O=C(c1cc(COc2c(F)cccc2F)on1)N1C[C@H]2CC[C@H]1C2	0	33.7	0	0	92.1
CCNc1oc(COc2ccccc2F)nc1C#N	0	-	0	0	52
Cc1ccc(C(=O)Nc2ncc(C)s2)o1	0	-	0	-	-
CC(C)NC(=O)N(C)C[C@@H]1Oc2c(NC(=O)Nc3ccc4c(c3)OCO4)cccc2C(=O)N([C@@H](C)CO)C[C@@H]1C	-	-	-	0	0
CC1CC(C)CN(CCCNC(=O)c2ccc3nc(N4CCCCC4)sc3c2)C1 (stereo not given)	0	0	-	0	55
O=C(Nc1ccc(NC(=O)C23CC4CC(CC(C4)C2)C3)cn1)c1ccco1	0	-	96.2	0	48.9
COc1ccc(C2C(C(C)=O)=C(O)C(=O)N2c2ccc(Br)cn2)cc1 (stereo not given)	0	-	0	136.0	0

Screening data: PubChem, Broad Institute
